The results in this text go back to PubChem BioAssay.

Activity calls are given as the source filed them.

Assay [1] can be described thus: optical density shifts of acrAB sulA E. coli – strain DRC41, OD650, 48 h, E. coli filamentation inducer project, primary screen (AID 1152).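 Further: E. coli MC1000 strain DRC41 lacking acrAB efflux pump and sulA.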 Particulars: higher = more signal, called active from +8 up or from −8 down.
A short description of assay [2]: probe aLefty1 binding on compound microarray – biochemical, small-molecule microarray, 635/667 nm fluorescence, primary screen (AID 1153).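 Further: score merges spot fluorescence with signal-to-noise ratio from the scanned slide images.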 Particulars: higher = more signal.
Assay [3] can be described thus: plasmodial surface anion channel blockers, osmotic lysis – cell-based, P. falciparum Indochina, OD700, 1 h, primary screen (AID 1154). As to conditions: P. falciparum Indochina infected RBC osmotic lysis, higher = more signal, called active from +8 up or from −8 down.
Assay [4] can be described thus: plasmodial surface anion channel blockers, osmotic lysis – cell-based, P. falciparum Indochina, OD700, 2 h, primary screen (AID 1155).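 Further: lysis reports solute entry through the parasite surface anion channel PSAC.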 Particulars: P. falciparum Indochina infected erythrocytes, higher = more signal, called active from +8 up or from −8 down.
Assay [5] is described as follows: changes in parasitized red cell lysis, either direction – P. falciparum Indochina, OD700, 3 h, PSAC antagonist project, primary screen (AID 1156). Particulars: P. falciparum-infected erythrocytes, osmotic lysis, higher = more signal, called active from +8 up or from −8 down.
Assay [6] is described as follows: plasmodial surface anion channel blockers, osmotic lysis – cell-based, P. falciparum Indochina, OD700, 18 h, primary screen (AID 1157). Particulars: P. falciparum Indochina infected erythrocytes, osmotic lysis OD700, 18 h; higher = more signal, called active from +8 up or from −8 down.
Assay [7] in a line: S6 kinase pathway phospho-S6 level changes – cell-based, A549, cytoblot, luminescence, serum-stimulated, primary screen (AID 1158).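 Further: serum-stimulated A549 lung adenocarcinoma cells; signal is phosphorylated S6 detected by cytoblot immunostaining with HRP secondary.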 As to conditions: 5 h, higher = more signal.
Assay [8] addresses NADPH oxidase 2 (Homo sapiens) (UniProt P04839). The assay is described as follows: compounds shifting NOX2 Amplex Red fluorescence – cell-based, HEK293-NOX2, PMA-stimulated, NOX inhibitor project, primary screen (AID 1159). Further: test concentration not given here. As to conditions: 45 min, higher = more signal, called active from +8 up or from −8 down.
Assay [9] deals with NADPH oxidase 4 (Homo sapiens) (UniProt Q9NPH5). Kind of assay: compounds shifting NOX4 Amplex Red fluorescence – cell-based, HEK293-NOX4, tetracycline-induced, NOX inhibitor project, primary screen (AID 1160). Particulars: HEK293-NOX4, Amplex Red H2O2 fluorescence, 45 min; higher = more signal, called active from +8 up or from −8 down.
Chain of NADPH oxidase 4 (Homo sapiens) (Q9NPH5 whole entry, looked up): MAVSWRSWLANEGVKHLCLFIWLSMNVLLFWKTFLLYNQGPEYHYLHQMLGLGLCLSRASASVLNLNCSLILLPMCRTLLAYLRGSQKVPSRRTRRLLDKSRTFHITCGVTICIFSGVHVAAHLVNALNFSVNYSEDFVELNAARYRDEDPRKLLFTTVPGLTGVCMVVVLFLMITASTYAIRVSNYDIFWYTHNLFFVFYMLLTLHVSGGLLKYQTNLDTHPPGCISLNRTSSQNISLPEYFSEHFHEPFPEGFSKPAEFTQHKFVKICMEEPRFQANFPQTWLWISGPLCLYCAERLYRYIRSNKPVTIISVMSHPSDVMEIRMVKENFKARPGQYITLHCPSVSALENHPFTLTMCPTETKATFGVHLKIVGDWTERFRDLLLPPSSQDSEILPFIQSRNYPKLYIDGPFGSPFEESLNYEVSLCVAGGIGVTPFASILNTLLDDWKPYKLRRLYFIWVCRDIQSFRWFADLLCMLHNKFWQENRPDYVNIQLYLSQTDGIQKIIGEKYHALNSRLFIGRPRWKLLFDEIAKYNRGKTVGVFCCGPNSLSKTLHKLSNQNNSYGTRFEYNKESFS
The target of assay [10] is NADPH oxidase 5 (Homo sapiens) (UniProt Q96PH1). Kind of assay: compounds shifting NOX5 Amplex Red fluorescence – cell-based, HEK293-NOX5, NOX inhibitor project, primary screen (AID 1161). As to conditions: HEK293-NOX5, ionomycin, 45 min, higher = more signal.
Chain of NADPH oxidase 5 (Homo sapiens) (Q96PH1 whole entry, looked up): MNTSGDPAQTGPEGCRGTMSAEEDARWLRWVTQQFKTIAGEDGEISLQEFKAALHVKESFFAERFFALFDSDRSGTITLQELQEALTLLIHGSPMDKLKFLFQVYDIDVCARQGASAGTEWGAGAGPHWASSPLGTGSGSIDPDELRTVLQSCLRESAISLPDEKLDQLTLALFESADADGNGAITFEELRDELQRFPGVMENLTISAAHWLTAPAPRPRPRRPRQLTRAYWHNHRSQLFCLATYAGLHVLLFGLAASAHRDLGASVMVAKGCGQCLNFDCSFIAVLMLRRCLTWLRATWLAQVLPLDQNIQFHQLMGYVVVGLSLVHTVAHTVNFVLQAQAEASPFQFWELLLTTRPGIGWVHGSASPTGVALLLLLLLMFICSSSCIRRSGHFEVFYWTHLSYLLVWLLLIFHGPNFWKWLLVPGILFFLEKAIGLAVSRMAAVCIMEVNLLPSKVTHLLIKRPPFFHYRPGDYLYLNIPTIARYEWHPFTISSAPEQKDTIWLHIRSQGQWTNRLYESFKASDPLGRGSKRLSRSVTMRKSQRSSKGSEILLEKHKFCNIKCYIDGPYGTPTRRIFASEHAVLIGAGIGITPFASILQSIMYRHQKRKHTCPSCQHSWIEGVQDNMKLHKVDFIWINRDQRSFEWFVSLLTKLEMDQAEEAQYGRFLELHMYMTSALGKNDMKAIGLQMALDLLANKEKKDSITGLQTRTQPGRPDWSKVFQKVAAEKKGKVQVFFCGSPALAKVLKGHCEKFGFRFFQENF

Chain of NADPH oxidase 2 (Homo sapiens) (P04839 whole entry, looked up): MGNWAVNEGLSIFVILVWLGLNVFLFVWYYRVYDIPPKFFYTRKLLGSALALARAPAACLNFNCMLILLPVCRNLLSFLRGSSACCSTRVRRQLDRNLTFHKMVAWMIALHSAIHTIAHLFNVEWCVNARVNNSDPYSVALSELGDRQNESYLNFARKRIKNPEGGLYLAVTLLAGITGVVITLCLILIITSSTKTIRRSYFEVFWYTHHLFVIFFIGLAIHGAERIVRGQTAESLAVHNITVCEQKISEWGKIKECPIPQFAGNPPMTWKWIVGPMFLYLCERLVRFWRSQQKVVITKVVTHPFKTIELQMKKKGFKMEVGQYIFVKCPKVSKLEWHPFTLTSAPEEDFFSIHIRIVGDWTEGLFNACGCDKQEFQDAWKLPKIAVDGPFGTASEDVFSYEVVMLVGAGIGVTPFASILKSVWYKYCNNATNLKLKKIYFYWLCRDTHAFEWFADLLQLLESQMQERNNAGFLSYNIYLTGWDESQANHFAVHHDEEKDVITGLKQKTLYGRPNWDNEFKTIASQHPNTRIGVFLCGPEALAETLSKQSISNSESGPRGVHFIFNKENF

With `C=C(COC)/C(=C/C[C@H](OC(C)=O)c1ccccc1OCCO)c1cnc2ccccc2c1`, the z-score is -0.0836 (inactive) in [1]; 16.9 (active) in [3]; 2.74 (inactive) in assay [4]; 0.661 (inactive) in assay [5]; 0.799 (inactive) in [6]; -0.177 in assay [7]. Also, the z-score in [8] is -1.79 (inactive); in [9] it was -0.0686 (inactive); in assay [10] it was -0.854. Moreover, the composite z-score in [2] was -0.0779.
As to `O=C(NCc1ccccc1)[C@@H]1c2ccccc2C(=O)N(Cc2cc(F)cc(C(F)(F)F)c2)[C@H]1c1ccc(CO)cc1`, the z-score in assay [1] was 0.363 (inactive); in [3], 5.82 (inactive); in assay [4], 1.23 (inactive); in assay [5], 1.03 (inactive); in assay [6], 0.156 (inactive); in [7], -0.26. Besides, the z-score in assay [8] was -2.01 (inactive); in assay [9], 0.598 (inactive); in assay [10] it was -1.58. The compound also displayed a composite z-score in assay [2] of 0.0455.
For the compound `O=C1OCC=C[C@H]2OC34C=CCN(c5ccc6ccccc6c5)C(=O)[C@H]3N(CCO)C(=O)[C@@H]4[C@@H]12` (stereo not given in full), the z-score in [1] is -0.773 (inactive); in assay [3], 1.33 (inactive); in assay [4] it was 0.796 (inactive); in assay [5], 0.547 (inactive); in [6], 0.552 (inactive); in assay [7], -0.572. Further, the z-score in assay [8] was 1.53 (inactive); in assay [9] it was 1.05 (inactive); in assay [10] it was 1.46. Also, in assay [2], the composite z-score came out at 0.235.
Regarding `Cc1ccc(N2C(=O)c3ccccc3[C@@H](C(=O)NCC(C)C)[C@@H]2c2ccc(CO)cc2)nc1`, the z-score in [1] is 0.569 (inactive); in [3], 3.15 (inactive); in assay [4] it was 0.48 (inactive); in [5] it was 1.38 (inactive); in [6], 0.231 (inactive); in assay [7], 0.0174. Moreover, the z-score in [8] was -0.0277 (inactive); in assay [9] it was 0.918 (inactive); in assay [10], 0.84. Moreover, in assay [2], the composite z-score is -0.0186.
Consider `C#C[C@H]1Oc2ccccc2S(=O)(=O)N2CCC[C@@H]12`, for which the z-score was -0.789 (inactive) in [1]; 0.264 (inactive) in [3]; 0.276 (inactive) in assay [4]; 0.0691 (inactive) in assay [5]; 0.0594 (inactive) in assay [6]; 0.213 in assay [7]. Also, the z-score in [8] was 0.281 (inactive); in assay [9], -1.29 (inactive); in assay [10], -0.494. For the same compound, the composite z-score in assay [2] was -0.106.
For `[N-]=[N+]=NCc1ccccc1C[C@]1(C(=O)NCc2ccccc2)COC(c2ccc(OCCCO)cc2)=N1`, the z-score was 0.104 (inactive) in assay [1]; 28.9 (active) in [3]; 24.6 (active) in assay [4]; 4.42 (inactive) in assay [5]; 2.78 (inactive) in [6]; -0.153 in assay [7]. Further, the figures for the z-score in assay [8], in [9] and in [10] were -2.28 (inactive), -0.958 (inactive) and -1.81, respectively. Also, the composite z-score in [2] is -0.373.
For the compound `O=C1C2C=CC(C(O)c3ccccn3)N(Nc3ccccc3F)C2C(=O)N1c1ccccc1` (stereo not given), the z-score in [1] was -0.882 (inactive); in [3], 0.671 (inactive); in assay [4] it was 0.571 (inactive); in assay [5] it was 0.42 (inactive); in [6], 1.19 (inactive); in [7], -0.725. Further, the z-score in assay [8] is -1.63 (inactive); in [9], -3.57 (inactive); in assay [10], -1.54. Besides, the composite z-score in [2] is -0.133.
As for `C=C(C)[C@@H]1CC=C(C(O)C2C=CC3C(=O)N(Cc4ccccc4)C(=O)C3N2n2cnnc2)CC1` (stereo not given in full), the z-score in assay [1] is -1.05 (inactive); in assay [3], 1.48 (inactive); in assay [4] it was -0.289 (inactive); in [5] it was 1.28 (inactive); in assay [6], -1.38 (inactive); in assay [7], 1.65. Moreover, the z-score was -3.5 (inactive) in assay [8], -2.39 (inactive) in [9] and -3.6 in [10]. Besides, the composite z-score in assay [2] is 0.298.
On to `CC[C@@H]1C=C(C(=O)O)[C@H](c2ccc(C(C)C)cc2)N1S(=O)(=O)c1ccc(C)cc1`, for which the z-score in assay [1] is -0.646 (inactive); in assay [3] it was 0.998 (inactive); in [4], 0.845 (inactive); in assay [5] it was 0.105 (inactive); in assay [6] it was 0.709 (inactive); in [7], -0.334. The z-score is 0.685 (inactive) in [8], -0.418 (inactive) in assay [9] and -0.0711 in [10]. The composite z-score in [2] stood at 1.36.
For `CC1CC/C=C\[C@H]2OC34C=CCN(c5ccc6ccccc6c5)C(=O)[C@H]3N(CCCCCO)C(=O)[C@@H]4C2C(=O)O1` (stereo not given in full), the z-score in assay [1] was -0.557 (inactive); in [3] it was 0.157 (inactive); in assay [4], 0.222 (inactive); in assay [5], -0.0324 (inactive); in assay [6] it was 0.0382 (inactive); in assay [7], 0.455. The results for the z-score in [8], in assay [9] and in [10] were 0.718 (inactive), -0.265 (inactive) and 1.7, respectively. Moreover, in assay [2], the composite z-score is -0.427.
In the case of `COc1ccc([Si](C)(C)[C@@H]2[C@@H](CCO)O[C@]3(C(=O)N(Cc4ccccc4)c4ccc(N(C=O)c5ccccc5)cc43)[C@H]2C)cc1`, the z-score in [1] is 0.601 (inactive); in [3] it was 2.8 (inactive); in assay [4], 2.37 (inactive); in assay [5], 1.09 (inactive); in [6] it was 1.87 (inactive); in [7], 0.418. In addition, the z-score is 0.337 (inactive) in [8], 1.06 (inactive) in assay [9] and 2.49 in assay [10]. In addition, in [2], the composite z-score worked out at 0.0355.
As for `[N-]=[N+]=NCc1ccccc1[C@@H]1OC(c2ccc(OCCCO)cc2)=N[C@]1(Cc1ccccc1)C(=O)O`, the z-score in assay [1] is -0.235 (inactive); in assay [3], 15.6 (active); in [4], 2.07 (inactive); in assay [5], -0.143 (inactive); in assay [6], 0.786 (inactive); in assay [7] it was -0.117. Also, the z-score in [8] was 0.174 (inactive); in assay [9] it was 1.1 (inactive); in assay [10] it was 1.74. In addition, the composite z-score in [2] amounted to 0.0429.
